A selection: hits, their analogues and other compounds. The true share with any hit is near 7.9%.
KB-V1 cytotox: qHTS assay for MDR1-selective chemotherapeutics: Primary screen using the drug-selected MDR subline cells KB-V1; KB-V1 MDR cells viability, CellTiter-Glo, 72 h; Potency, µM (titrated, usually from 46.1 µM), most hits filed as cytotoxic; actives 3.4% (n = 400,000); AID 1347076, 2019; note: % is set by controls: 0 for no effect and ±100 for the full control effect; nearly all actives have a fitted effect of over 60% in size
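KB-V1, DMEM (no phenol red) + 10% FBS; cpd pin-transferred, titration series; 72 h, 37 degrees C; CellTiter-Glo, luminescence. Data normalized, curve-fit.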
HT1080 IDH1KD tx: qHTS for induction of synthetic lethality in tumor cells producing 2HG: qHTS for the HT-1080-IDH1KD cell line; Potency, µM (series often up to 46.1 µM), for the others: at the top dose activity, negative = toxicity, most hits filed as cytotoxic; HT-1080 IDH1 knockdown viability, ATP luminescence, 48 h; AID 686971, 2013; actives 2% (n = 360,000);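 note: 0% = DMSO wells and -100% = cell-free medium wells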
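HT-1080-IDH1KD cells (IDH1 knocked down), 750/well in RPMI with 5% FBS, treated with compound 48 h at 37 degrees C. Viability by CellTiter-Glo luminescence, normalised to DMSO and no-cell wells; concentration-response curves classed.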
SW480 rerep: A quantitative high throughput screen for small molecules that induce DNA re-replication in SW480 colon adenocarcinoma cells | SW480 DNA re-replication, Hoechst DNA content imaging, 48 h | Potency, µM (titrated, usually from 46.1 µM), for the others: at the top dose re-replication activation, actives largely listed as activators | actives 1.8% (n = 340,000) | AID 624297, 2012; note: % of control where 0% means no effect; nearly all actives have a fitted effect of over 55% in size
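First, 250 cells per well were seeded. Next, compound or vehicle (23 nL) was pinned in, plates sat 48 hr at 37 C. Finally Hoechst was added for 40 min before fluorescence scanning.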
HT1080NT lethal: qHTS for induction of synthetic lethality in tumor cells producing 2HG: qHTS for the HT-1080-NT fibrosarcoma cell line. HT-1080-NT fibrosarcoma viability, CellTiter-Glo ATP luminescence, 48 h. Potency, µM (titrated, usually from 46.1 µM), for the others: at the highest dose activity, negative = less viability, most hits filed as cytotoxic. actives 1.6% (n = 360,000). AID 686970, 2013;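 note: NT is the 2HG producing partner of a matched IDH1 knockdown line; 0% = DMSO-treated cells and -100% = media-only wells without cells; nearly all actives have a fitted effect of over 55% in size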
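750 cells/well, RPMI + 5% FBS; 2 h settle, compound pin-transfer, 48 h at 37 degrees C. CellTiter-Glo 10 min RT, luminescence. Normalized to DMSO and media-only wells.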
KB-3-1 tox: qHTS assay for MDR1-selective chemotherapeutics: Primary screen using the parental adenocarcinoma cell KB-3-1 | KB-3-1 viability, CellTiter-Glo ATP luminescence, 72 h | Potency, µM (highest dose often 46.1 µM), usual class: cytotoxic | actives 1.4% (n = 400,000) | AID 1347075, 2019; note: % is set by controls: 0 for no effect and ±100 for the full control effect; nearly all actives have a fitted effect of over 60% in size
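Screening of KB-3-1 cells (DMEM, 10% FBS, phenol-red free) ran from lowest to highest compound concentration; after 72 h at 37 °C viability was read luminescently and curves fitted.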
MCF10A rerep: A quantitative high throughput screen for small molecules that induce DNA re-replication in MCF 10a normal breast cells. MCF 10A DNA re-replication, Hoechst nuclear intensity, 48 h. Potency, µM (titrated, usually from 46.1 µM), for inactives: top-dose activity, positive = re-replication, hits mostly activators. actives 2.9% (n = 350,000). AID 624296, 2012; note: % of control where 0% means no effect; nearly all actives have a fitted effect of over 50% in size
* = called active by the depositor; i = inactive; u = inconclusive; x = no result given; ! = a repeat was not active. Calls come from the whole dose curve; as a rule, active = well fitted curve in the direction sought with a large enough effect; inconclusive = small, poorly fitted or top-dose-only effect, or another doubt; inactive = no such curve, though single readings can be large; an effect the other way counts as inactive or inconclusive. Potency is the fitted concentration of half-maximal effect.

SMILES	KB-V1 cytotox	HT1080 IDH1KD tx	SW480 rerep	HT1080NT lethal	KB-3-1 tox	MCF10A rerep
Cn1c(=O)[nH]c(=O)c2c1nc(SCCO)n2CCCc1ccccc1	u	-2%	-17%	-1%	i	u
CN(Cc1cccs1)S(=O)(=O)c1ccc(Cl)cc1F	i	-2%	-1%	2%	i	10%
COc1ccccc1C=C1SC(=S)NC1=O	i	-5%	0%	-7%	i	17%
Cc1ccccc1NCc1nc2ccccc2n1CCOc1ccccc1	u	x	x	x	15µM*	x
O=C(Nc1ccc(Oc2ccccc2)cc1)C1CCN(S(=O)(=O)c2ccccc2)CC1	6.5µM*	x	x	x	u	x
Cc1cc(O)cc2c(=O)c3ccccc3sc12	u	-16%	u	-3%	i	18µM*
CC(=O)[C@@H]1[C@@H]2C(=O)N(Cc3ccccc3)C(=O)[C@@H]2C2c3ccccc3C=CN21 (some centres not stated)	i	0%	4%	5%	i	5.8µM*
O=C(c1cn(-c2ccccc2)nc1-c1ccccc1)N1CCOCC1	i	6%	0%	11%	i	-3%
CCOc1cccc(CNCCO)c1OCc1ccc(Cl)cc1Cl	i	-25%	u	-4%	i	u
OCCN1CCN(c2nc(-c3ccccc3)c3cc(Cl)ccc3n2)CC1	i	u	15µM*	u	u	u
CC(C)(C)c1nc(NCCN2CCOCC2)c2nnn(Cc3ccccc3Cl)c2n1	i	9%	28%	12%	u	u
O=C(c1ccncc1)N1N=C2CCCCCC2C1(O)C(F)(F)F (configuration not stated)	i	1%	2%	3%	i	-1%
Cc1ccc(NC(=O)Cc2coc3ccc(C(C)C)cc23)c(C)c1	i	x	x	x	i	x
Cc1cc(C)c(-c2csc(Cc3nc(-c4cc5ccccc5oc4=O)cs3)n2)cc1C	u	-9%	8%	-3%	23µM*	14%
Cc1nnc2ccc(N3CCN(c4ccccn4)CC3)nn12	i	10%	-8%	0%	i	1%
N#Cc1cc([N+](=O)[O-])ccc1N1CCCC1	i	-8%	-692%	-5%	i	-1%
O=C(Nc1cccc(NC(=O)c2ccc([N+](=O)[O-])o2)c1)c1ccco1	u	10µM*	4.1µM*	18µM*	u	2.3µM*
c1coc(CN(Cc2ccco2)c2ncnc3c2oc2ccccc23)c1	16µM*	u	u	u	u	u
COc1ccccc1CNC(=O)COC(=O)CC1CC2CCC1C2 (configuration not stated)	i	3%	2%	3%	i	-1%
O=C(Cc1ccccc1)NNC(=S)Nc1ccc(Cl)cc1	i	2%	0.52µM*	8%	i	1%
COc1cc(/C=C(\C#N)c2nc3ccccc3[nH]2)cc(Br)c1OCc1ccc(F)cc1	i	0%	u	1%	i	8.2µM*
COc1ccc(CCNc2oc(Cc3cccc4ccccc34)nc2C#N)cc1OC	18µM*	-23%	1%	-23%	u	6%
CCN1CCN(CC(=O)c2ccc(OC)cc2)CC1	i	1%	-55%	2%	i	2.1µM*
O=C(NCC1CCCO1)c1ccc([N+](=O)[O-])o1 (configuration not stated)	u	-28%	u	u	21µM*	u
CC1CCc2c(sc3[nH]c(=S)n(C)c(=O)c23)C1 (configuration not stated)	i	-10%	10µM*	-6%	i	21%
SMILES	KB-V1 cytotox	HT1080 IDH1KD tx	SW480 rerep	HT1080NT lethal	KB-3-1 tox	MCF10A rerep
O=C(NC(=S)N1CCN(c2ccc([N+](=O)[O-])cc2)CC1)c1ccco1	i	-12%	-9%	-13%	i	-4%
COC(=O)c1ccccc1NC(=O)CCS(=O)(=O)c1cc2c(cc1C)NC(=O)CO2	i	0%	-12%	0%	i	8%
COc1ccc(-c2csc(N(CC3CCCO3)C(=O)c3ccc(C)cc3)n2)cc1 (configuration not stated)	3.7µM*	u	-2%	-26%	u	-1%
Cc1cccc(-n2cnc3cc(C(=O)N4CCc5ccccc54)ccc32)c1	13µM*	5%	3%	9%	i	2%
COc1ccc(-c2ccc(CCC(=O)O)n2-c2ccccc2OC)cc1	u	16µM*	18µM*	18µM*	u	15µM*
COC(=O)N1C(=O)[C@@](c2ccc(OC)cc2)(C(C)C)N1C(=O)OC	i	-14%	21µM*	-19%	i	u
COc1cc(Nc2c3c(nc4ccccc24)CCCC3)cc(OC)c1OC	i	u	0%	u	u	0%
Cc1cc(Cl)ccc1OCC(=O)Nn1c(C)ccc1C	u	-15%	2%	-4%	i	7%
CN1C(=O)C(O)(C2CCCCCC2=O)c2ccccc21 (configuration not stated)	i	1%	5%	-2%	i	-3%
Cc1cccc(OCC(=O)N2CCc3ccccc3C2)c1	i	8%	0%	19%	i	3%
CCc1nc2c(OCc3ccc(C(=O)OC)cc3)cccn2c1N(C)C(=O)CC(C)C	i	6%	x	2%	i	x
CCN(C(=O)Cn1cc(C(F)(F)F)ccc1=O)c1c(N)n(Cc2ccccc2)c(=O)[nH]c1=O	i	18%	3%	11%	i	0%
Cc1cc(C(=O)N/N=C/c2cccnc2)c2ccccc2n1	i	u	u	u	u	u
Cc1ccc(CNC(=O)CCCCn2c(=O)[nH]c3ccsc3c2=O)cc1	i	0%	-3%	0%	i	2%

Bioassay records from PubChem.
